ELG1 repair inh = blocks ELG1-dependent DNA repair in HEK293T cells; HEK293T ELG1-luciferase reporter, luminescence, 16 h; DNA damage induced by 5-fluorouridine; Potency, µM (titrated, usually from 46.1 µM), actives largely listed as inhibitors; hit rate 2.3% among 330,000; further: nearly all actives have a fitted effect of over 55% in size
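Luminescence from the luciferase reporter, measured 30 min after ONE-Glo reagent at room temperature, was the read-out. Beforehand, 2,000 cells per well were exposed for 16 hr at 37 °C to 5-fluorouridine together with compound or vehicle.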
Coupling enz = coupling enzyme interference in Giardia aldolase counter-screen; hit rate 0.67% among 290,000; coupling enzyme system counterscreen, AmpLite Red fluorescence; activity change, negative = inhibition, % at 58.2 µM, hits read low; AID 2472; in the data active means activity change below about -30%
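Activity here indicates interference with the coupling reaction, not aldolase inhibition. Compounds at 57.5 uM final met coupling enzymes for 10 min at RT; substrate and AmpLite Red detection followed, with a 525/598 nm fluorescence read after 20 min.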
Sfp inh = Sfp phosphopantetheinyl transferase inhibition; hit rate 3.5% among 310,000; Q9F4F7; AID 1490; Potency, µM, hits mostly inhibitors; Biochemical Sfp PPTase activity, qHTS;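 further: the enzyme is Sfp with the accession as filed and its product quenches rhodamine fluorescence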
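Fluorescence-quenching assay: 15 nM Sfp-PPTase preincubated 15 min at room temperature with compound, then 5 uM rhodamine-CoA and 12.5 uM BHQ-2-labelled YbbR peptide added. Fluorescence (ex 525/em 598 nm) read at start and after 30 min; difference gives rate.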
Giardia kill = kills Giardia lamblia; Giardia lamblia trophozoite viability; activity change, % at 7.66 µM, hits read low; hit rate 0.15% among 340,000; AID 540267; in the data active means activity change below about -80%; inconclusive means between about -30% and that limit;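 further: parasites exposed to compound for two days anaerobically before the ATP read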
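Giardia lamblia trophozoites (100 cells/well) were incubated with compounds for 48 h at 37 deg C under anaerobic conditions. Viability was read as ATP content by one-step luminescence after 15-30 min at room temperature.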
ELG1 FLuc counter = luciferase inhibition in cell-free luciferin readout for ELG1 hits. shares compounds with ELG1 repair inh. cell-free firefly luciferase luminescence counter-screen, ViewLux. Potency, µM (highest dose often 46.1 µM), actives largely listed as inhibitors. hit rate 3% among 350. AID 624247
ELG1 Luc conf = confirmation of human ELG1-dependent DNA repair inhibitors. hit rate 68% among 670. HEK293T ELG1-luciferase levels, luminescence; cells co-treated with 5-fluorouridine. Potency, µM (titrated, usually from 46.1 µM), hits mostly inhibitors. AID 624248. shares compounds with ELG1 repair inh; further: nearly all actives have a fitted effect of over 55% in size
ELG1-Luc MMS = inhibits ELG1-dependent repair under MMS stimulation in HEK293T cells; shares compounds with ELG1 repair inh; HEK293T luciferase-tagged ELG1 level, MMS stimulated; Potency, µM (doses to about 46.1 µM), most hits filed as inhibitors; hit rate 53% among 670; AID 624249; further: nearly all actives have a fitted effect of over 60% in size
ELG1 5-FU = confirmation of ELG1 repair inhibitors: viability with 5FU | shares compounds with ELG1 repair inh | cell viability with 5-FU, ELG1-dependent repair | 670 tested, under 10 active | AID 624250 | Potency, µM (highest dose often 46.1 µM), hits mostly cytotoxic;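 further: ELG1-luc HEK293T cells cotreated with 5-fluorouridine at 10 µM final; viability measured 16 h after compound addition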
ELG1 MMS viab = confirmation of ELG1 repair inhibitors: viability with MMS. shares compounds with ELG1 repair inh. Cell viability with MMS, ELG1-dependent DNA repair. Potency, µM (doses to about 46.1 µM), usual class: cytotoxic. hit rate 33% among 670. AID 624251;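 further: ELG1-luc HEK293T cells co-treated with 10 µM MMS; viability read 16 h after compound addition; nearly all actives have a fitted effect of over 60% in size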
Cell viab unstim = unstimulated viability counter-screen for ELG1 repair hits; hit rate 8% among 900; Potency, µM (titrated, usually from 45.9 µM), hits mostly cytotoxic; shares compounds with ELG1 repair inh; cell viability counter-screen, unstimulated, luminescence;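 further: compound exposure lasted 16 hours before reading; nearly all actives have a fitted effect of over 55% in size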
FLuc enzyme = firefly luciferase inhibition counter-screen; shares compounds with ELG1 repair inh; purified firefly luciferase, luminescence counter-screen; Potency, µM (top dose mostly 57.5 µM), hits mostly inhibitors; hit rate 10% among 350; AID 624253
Numbers stand for hits; - = inactive; ? = inconclusive; . = not tested or not shown. The list is not random: actives were taken first. Their share in the collection is about 5.5%. Unless noted, the call rests on the fitted dose curve; in most records, active means well fitted curve in the direction sought with a large enough effect; inconclusive means small, poorly fitted or top-dose-only effect, or another doubt; inactive means no such curve, though single readings can be large; an effect the other way counts as inactive or inconclusive.

SMILES	ELG1 repair inh	Coupling enz	Sfp inh	Giardia kill	ELG1 FLuc counter	ELG1 Luc conf	ELG1-Luc MMS	ELG1 5-FU	ELG1 MMS viab	Cell viab unstim	FLuc enzyme
Nc1ccc2cccnc2c1	.	.	.	.	.	.	.	.	.	-	.
COc1cc(CC2COC(=O)C2(O)Cc2ccc(O)c(OC)c2)ccc1O (configuration not stated)	1.5µM	-	-	-	.	?	3.5µM	-	2.8µM	?	.
O=C(C1CC=CCC1)N1CCC(CO)(Cc2ccc(Cl)cc2)CC1 (configuration not stated)	?	-	-	-	.	.	.	.	.	.	.
Cc1cc(-c2ccccc2)cc(=O)[nH]1	.	.	.	-	.	.	.	.	.	.	.
CNc1ccc(C(=O)OCC(=O)NCc2ccc3c(c2)OCO3)cc1[N+](=O)[O-]	-	.	.	-	.	.	.	.	.	.	.
Cc1ccc2cccc(NC(=S)NC(=O)c3ccccc3)c2n1	-	-	?	-	.	.	.	.	.	.	.
Cc1cc(OCC(=O)Nc2ccncc2)cc(C)c1Cl	2.6µM	-	-	-	.	?	2.5µM	-	2.5µM	-	.
Cc1nc(N)nc(N)c1/C=C/C(C)(C)c1ccc(Cl)cc1	0.231µM	-	-	-	?	7.92µM	14.1µM	?	?	0.0561µM	-
Cn1c(=O)c2c(nc(CN3CCc4ccccc4C3)n2CCCO)n(C)c1=O	-	-	-	-	.	.	.	.	.	.	.
O=C(Nc1cccc(NC(=O)c2ccccc2Cl)c1)c1ccco1	-	.	-	-	.	.	.	.	.	.	.
CCCCCn1c2c(c(=N)c3ccccc31)CCC2	5.2µM	-	?	-	?	2µM	2.2µM	-	2.8µM	?	-
COc1cc2c(C#CCCCO)c(-c3ccsc3)oc(=O)c2cc1OC	4.1µM	.	.	-	.	6.3µM	?	-	?	?	.
COCCNC(=O)c1ccc(C(=O)NCCOC)s1	-	-	-	-	.	.	.	.	.	.	.
Cc1ccc(C)c(NC(=O)C2CCCN(c3cnccn3)C2)c1 (configuration not stated)	-	.	-	-	.	.	.	.	.	.	.
COc1ccc(NC(=O)/C(C#N)=C/c2cc(C)n(-c3ccc(N4CCOCC4)c([N+](=O)[O-])c3)c2C)cc1	2.9µM	-	-	-	.	4.4µM	4µM	-	?	?	.
CN(C)c1ccc(/C=C/c2ccnc3ccc(F)cc23)cc1	.	.	.	.	-	.	.	.	.	-	0.18µM
CC(=O)OC[C@H]1O[C@@H](O/N=C2/[C@H]3O[C@@H]3[C@@H](O)[C@H]3[C@H]2CCn2c(=O)n(-c4ccccc4)c(=O)n23)[C@H](OC(C)=O)[C@@H](OC(C)=O)[C@@H]1OC(C)=O	.	-	-	.	.	.	.	.	.	.	.
CC(C)c1ccc(NC(=O)CSc2n[nH]c(=O)n2C2CC2)cc1	-	.	-	-	.	.	.	.	.	.	.
CCCCn1c(SCC(=O)Nc2nnc(CC)s2)nc2c1c(=O)n(C)c(=O)n2C	2.5µM	-	-	-	.	?	-	-	?	?	.
O=C(Nc1cccc(Br)c1)c1ccc(OC2CSC2)cc1	?	-	-	.	.	.	.	.	.	.	.
Cc1cccc(Cc2cccc(C)c2O)c1O	.	.	.	-	.	.	.	.	.	.	.
COc1ccc(C[C@H](N)C(=O)N[C@H]2[C@@H](O)[C@H](n3cnc4c(N(C)C)ncnc43)O[C@@H]2CO)cc1	2.5µM	.	.	-	.	3.1µM	1.6µM	?	2.2µM	2.2µM	.
CCCCOc1ccc(/C(O)=C2/C(=O)C(=O)N(CCCOC)C2c2ccncc2)cc1 (configuration not stated)	-	-	-	-	.	.	.	.	.	.	.
C=CCCc1ccc(C#N)c(SCc2c(C(=O)OCC)c3cc(OC(C)=O)c(Br)cc3n2C)n1	2.3µM	-	?	-	-	?	2.8µM	-	4µM	?	-
O=C(Cc1ccc(S(=O)(=O)N2CCOCC2)s1)N1CCN(S(=O)(=O)c2cccc(Cl)c2)CC1	-	.	.	-	.	.	.	.	.	.	.
SMILES	ELG1 repair inh	Coupling enz	Sfp inh	Giardia kill	ELG1 FLuc counter	ELG1 Luc conf	ELG1-Luc MMS	ELG1 5-FU	ELG1 MMS viab	Cell viab unstim	FLuc enzyme
CC(=O)Nc1cccc(Nc2nc(-c3ccccc3)nc3ccccc23)c1	?	-	-	-	.	.	.	.	.	.	.
CC1CN(S(=O)(=O)c2ccc(C(=O)NCCCn3ccnc3)cc2)CC(C)O1 (configuration not stated)	0.731µM	-	-	-	?	-	0.0281µM	-	0.0315µM	?	-
O=C(Nc1ccccc1)c1nc[nH]c1C(=O)NCCCNC(=O)c1[nH]cnc1C(=O)Nc1ccccc1	2.91µM	.	.	-	.	3.97µM	11.2µM	?	-	-	.
COc1cc(/C=C(\C#N)C(=O)Nc2cccc(C(=O)O)c2)ccc1OCc1ccc(F)cc1	?	-	-	-	.	.	.	.	.	-	.
Cc1sc2ncnc(N3CCC(C(=O)Nc4ccc(Cl)c(Cl)c4)CC3)c2c1C	?	.	.	-	.	.	.	.	.	.	.
O=C(CSc1nc2ccccc2c(=O)n1-c1ccccc1)N/N=C/C=C/c1ccccc1[N+](=O)[O-]	2.9µM	-	-	?	-	10µM	-	?	?	-	-
CC(C)c1cc(C(=O)N2CCCC(N3CCN(c4ccc(F)cc4)CC3)C2)no1 (configuration not stated)	-	.	-	-	.	.	.	.	.	.	.

Assay outcomes as filed in PubChem BioAssay.
